Reference: PubChem BioAssay (NCI)
About 83,000 compounds went through this panel and 20% of them were active in at least one assay; those are over-represented in the sample as a whole.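 Step 1: grow cells in 96-well plates. Step 2: add test compound at a single concentration. Step 3: incubate 48 h. Step 4: record percent growth.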 Values without a mark were called inactive. Active and inactive are the calls of the source. How the source made its calls: active means growth percent below 10; inactive means the rest.

What follows are compounds tested on KM12 colon (assay: NCI-60 one-dose screen, 48 h (100 = growth as untreated, 0 = no growth, -100 = all killed)). Conditions: 10 µM unless noted.

SMILES | growth
COc1ccc(C(=O)N2c3ccccc3Sc3ccccc32)c(OC)c1 | 14.3%
Cc1nc2sc(C(=O)Nc3ccc(Br)cc3)c(N)c2cc1C(O)c1ccccc1 (stereo not given) | 49.2%
CNc1nnc2n(-c3ccccc3)c(=O)c3cnn(-c4ccccc4)c3n12 | 87.4%
[O-]/[N+](=C\c1ccc(-n2cc(Cc3ccccc3Cc3cn(-c4ccc(/C=[N+](/[O-])c5ccccc5)cc4)nn3)nn2)cc1)c1ccccc1 | 98.8%
COc1ccc(/C=N\Nc2nc(SCCC(C)C)nc(-c3ccc(OC)cc3)c2C#N)cc1 | 83%
COC1/C=C/OC2(C)Oc3c(C)c(O)c4c(O)c(c(/C=N/Nc5ccc([N+](=O)[O-])cc5[N+](=O)[O-])c(O)c4c3C2=O)NC(=O)C(C)=C/C=C/C(C)C(O)C(C)C(O)C(C)C(OC(C)=O)C1C (stereo not given) | 9.93% (active)
COc1cc(OC)c(NC(=O)c2cc3ccccc3cc2O)cc1Cl | 18.5%
CC(C)(C)[Si](C)(C)OC1[C@@H](CNC(=O)NC(=O)NC(N)=O)O[C@@H](n2cnc3c(NC(=O)Nc4ccccc4)ncnc32)[C@H]1O[Si](C)(C)C(C)(C)C (stereo not given in full) | 61.5%
COc1ccc(C/C(C)=C(\c2ccc(Cl)cc2)c2ccc(OCCN3CCCCC3)cc2)cc1 | 104%
CCCCNC(=O)Oc1ccc(/C(=C(/C)Cc2ccc(OC)cc2)c2ccc(OCCN(CC)CC)cc2)cc1 | 85.1%
